Here are results for 14 compounds from ChEMBL document CHEMBL1961873, “Compounds: GSK PKIS; Assays: Nanosyn kinase panel” (2012).

The target of test [1] is Protein kinase C gamma type (Homo sapiens) (UniProt P05129). The settings on record: at 1 µM.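 Also: each value is an averaged percent inhibition of the enzyme.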
Test [2] addresses T1, Protein kinase C iota type (Homo sapiens) (UniProt P41743).
T1 sequence (whole entry): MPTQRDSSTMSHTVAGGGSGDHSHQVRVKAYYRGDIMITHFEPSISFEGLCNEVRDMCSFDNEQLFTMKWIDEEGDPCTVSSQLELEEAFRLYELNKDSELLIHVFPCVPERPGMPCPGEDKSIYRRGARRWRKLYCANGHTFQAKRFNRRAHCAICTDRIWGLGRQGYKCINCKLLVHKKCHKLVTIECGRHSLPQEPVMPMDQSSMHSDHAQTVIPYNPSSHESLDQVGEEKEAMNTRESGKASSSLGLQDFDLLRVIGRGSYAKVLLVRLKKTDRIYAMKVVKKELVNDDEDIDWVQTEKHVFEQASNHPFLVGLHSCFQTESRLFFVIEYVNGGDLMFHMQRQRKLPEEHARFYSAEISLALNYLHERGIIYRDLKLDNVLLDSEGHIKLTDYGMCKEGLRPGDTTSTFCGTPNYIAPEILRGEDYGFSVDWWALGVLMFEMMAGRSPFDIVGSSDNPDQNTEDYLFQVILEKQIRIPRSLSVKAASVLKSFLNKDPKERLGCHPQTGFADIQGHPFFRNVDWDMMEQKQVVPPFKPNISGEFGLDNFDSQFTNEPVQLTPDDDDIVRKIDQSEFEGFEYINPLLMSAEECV
The settings on record: at 0.1 µM.

For test [3], the target named is T1, Protein kinase C iota type (Homo sapiens). The settings on record: at 1 µM.
Test [4] addresses Protein kinase C theta type (Homo sapiens) (UniProt Q04759). Conditions: at 0.1 µM.
For test [5] the target is unchanged. Conditions: at 1 µM.
For test [6], the target named is Protein kinase C beta type (Homo sapiens) (UniProt P05771). Conditions: at 0.1 µM.
Test [7] shares this target. The settings on record: at 1 µM.
For test [8], the target named is T2, Serine/threonine-protein kinase D1 (Homo sapiens) (UniProt Q15139).
T2 sequence (whole entry): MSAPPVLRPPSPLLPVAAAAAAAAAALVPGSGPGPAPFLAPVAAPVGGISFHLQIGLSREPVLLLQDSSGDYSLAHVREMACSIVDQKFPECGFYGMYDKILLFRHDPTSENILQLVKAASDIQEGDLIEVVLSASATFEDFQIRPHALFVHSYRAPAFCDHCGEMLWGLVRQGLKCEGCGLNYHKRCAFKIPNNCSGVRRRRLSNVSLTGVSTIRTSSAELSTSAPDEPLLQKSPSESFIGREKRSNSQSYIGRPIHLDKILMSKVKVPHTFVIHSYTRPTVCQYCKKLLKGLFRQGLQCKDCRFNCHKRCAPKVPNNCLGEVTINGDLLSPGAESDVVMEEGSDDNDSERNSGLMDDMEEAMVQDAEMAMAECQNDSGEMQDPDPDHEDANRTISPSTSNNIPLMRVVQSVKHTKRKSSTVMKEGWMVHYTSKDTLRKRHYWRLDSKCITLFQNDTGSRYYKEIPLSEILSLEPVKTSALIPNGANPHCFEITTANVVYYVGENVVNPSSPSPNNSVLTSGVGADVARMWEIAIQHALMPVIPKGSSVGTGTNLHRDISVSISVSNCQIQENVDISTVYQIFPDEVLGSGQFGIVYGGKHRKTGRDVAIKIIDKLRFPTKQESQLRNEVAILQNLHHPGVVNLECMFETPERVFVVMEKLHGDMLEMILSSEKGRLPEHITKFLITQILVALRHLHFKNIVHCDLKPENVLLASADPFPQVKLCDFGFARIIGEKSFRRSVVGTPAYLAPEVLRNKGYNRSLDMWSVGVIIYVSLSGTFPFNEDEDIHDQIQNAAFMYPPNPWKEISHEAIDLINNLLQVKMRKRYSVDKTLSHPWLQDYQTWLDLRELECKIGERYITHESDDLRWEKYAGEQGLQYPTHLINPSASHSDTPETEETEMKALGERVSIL
Conditions: at 0.1 µM.

The target in test [9] is T2, Serine/threonine-protein kinase D1 (Homo sapiens). Conditions: at 1 µM.
Test [10] has as its target T3, Serine/threonine-protein kinase D2 (Homo sapiens) (UniProt Q9BZL6).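 Also: reported percent inhibition values are means, part of the GSK PKIS kinase panel screen.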
T3 sequence (whole entry): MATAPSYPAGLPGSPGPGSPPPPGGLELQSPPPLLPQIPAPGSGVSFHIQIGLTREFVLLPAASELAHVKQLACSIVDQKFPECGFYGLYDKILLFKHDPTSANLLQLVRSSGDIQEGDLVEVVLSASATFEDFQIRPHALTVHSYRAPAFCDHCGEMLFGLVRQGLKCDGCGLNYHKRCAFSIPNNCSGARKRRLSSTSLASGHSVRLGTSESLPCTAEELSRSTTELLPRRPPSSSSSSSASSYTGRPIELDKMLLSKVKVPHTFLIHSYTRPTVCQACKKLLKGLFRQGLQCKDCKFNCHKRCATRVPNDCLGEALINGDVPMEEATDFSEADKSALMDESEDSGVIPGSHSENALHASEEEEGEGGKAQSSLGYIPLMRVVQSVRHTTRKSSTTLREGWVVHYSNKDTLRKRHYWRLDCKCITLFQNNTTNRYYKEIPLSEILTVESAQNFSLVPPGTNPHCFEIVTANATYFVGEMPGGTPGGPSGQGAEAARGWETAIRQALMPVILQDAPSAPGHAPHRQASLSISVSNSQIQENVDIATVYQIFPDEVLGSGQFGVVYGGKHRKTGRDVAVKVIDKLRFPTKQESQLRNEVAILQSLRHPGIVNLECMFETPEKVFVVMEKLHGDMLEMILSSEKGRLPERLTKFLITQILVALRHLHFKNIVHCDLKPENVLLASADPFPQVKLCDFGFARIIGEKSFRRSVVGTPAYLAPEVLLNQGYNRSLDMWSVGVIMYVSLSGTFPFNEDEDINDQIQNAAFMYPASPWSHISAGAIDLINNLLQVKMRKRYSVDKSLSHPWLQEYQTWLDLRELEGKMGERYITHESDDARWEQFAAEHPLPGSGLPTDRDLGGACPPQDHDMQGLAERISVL
The settings on record: at 0.1 µM.

Protein kinase C beta type (Homo sapiens), sequence (P05771 2-671 limits assumed): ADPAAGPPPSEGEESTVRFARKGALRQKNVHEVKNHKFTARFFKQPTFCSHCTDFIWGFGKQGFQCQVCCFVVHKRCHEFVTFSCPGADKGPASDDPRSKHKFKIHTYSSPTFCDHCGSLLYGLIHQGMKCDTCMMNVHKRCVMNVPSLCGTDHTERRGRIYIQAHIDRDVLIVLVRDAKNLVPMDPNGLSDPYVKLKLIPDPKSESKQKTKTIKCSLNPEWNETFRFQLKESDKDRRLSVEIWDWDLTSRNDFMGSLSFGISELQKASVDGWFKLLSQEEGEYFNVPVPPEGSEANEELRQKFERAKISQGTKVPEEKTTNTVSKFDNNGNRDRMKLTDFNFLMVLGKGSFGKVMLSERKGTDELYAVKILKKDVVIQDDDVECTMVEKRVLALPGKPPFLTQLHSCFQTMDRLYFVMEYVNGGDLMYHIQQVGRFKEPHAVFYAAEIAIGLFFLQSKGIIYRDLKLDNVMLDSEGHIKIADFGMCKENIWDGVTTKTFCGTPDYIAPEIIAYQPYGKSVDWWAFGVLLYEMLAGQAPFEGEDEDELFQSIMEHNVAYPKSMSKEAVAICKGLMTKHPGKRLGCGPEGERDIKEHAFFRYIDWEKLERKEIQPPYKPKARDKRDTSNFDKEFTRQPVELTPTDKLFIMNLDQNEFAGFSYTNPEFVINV
Protein kinase C theta type (Homo sapiens), sequence (Q04759 whole entry, looked up): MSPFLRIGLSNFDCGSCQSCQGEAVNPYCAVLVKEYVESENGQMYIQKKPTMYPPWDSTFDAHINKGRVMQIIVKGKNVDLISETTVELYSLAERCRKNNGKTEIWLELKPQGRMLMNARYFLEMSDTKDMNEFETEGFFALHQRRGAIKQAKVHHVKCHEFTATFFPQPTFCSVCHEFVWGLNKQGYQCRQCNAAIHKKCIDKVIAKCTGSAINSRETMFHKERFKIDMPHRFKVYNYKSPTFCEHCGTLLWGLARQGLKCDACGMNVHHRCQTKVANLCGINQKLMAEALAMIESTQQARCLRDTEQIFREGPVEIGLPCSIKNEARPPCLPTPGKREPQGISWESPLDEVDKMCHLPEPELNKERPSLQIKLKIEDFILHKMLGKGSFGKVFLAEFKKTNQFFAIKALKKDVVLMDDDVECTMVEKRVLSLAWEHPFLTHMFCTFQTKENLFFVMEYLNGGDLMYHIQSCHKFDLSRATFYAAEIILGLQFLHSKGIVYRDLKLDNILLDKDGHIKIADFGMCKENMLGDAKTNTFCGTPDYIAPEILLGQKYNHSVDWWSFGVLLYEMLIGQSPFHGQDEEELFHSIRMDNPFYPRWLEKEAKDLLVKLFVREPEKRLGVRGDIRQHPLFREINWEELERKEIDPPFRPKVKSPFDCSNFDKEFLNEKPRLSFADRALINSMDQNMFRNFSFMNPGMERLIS

The inhibition is the relative decrease from the control value, in per cent. As for `NC(=O)c1cccc(Nc2nccc(Nc3cccc(F)c3)n2)c1`, the inhibition was 4.93% in test [1]; -0.38% in test [2]; -1.03% in [3]; 0.79% in test [4]; 0.72% in [5]; 2.1% in [6]. The inhibition came to 4.84% in [7], 1.93% in test [8], 4.25% in test [9] and 0.71% in [10].
With `COc1cc2ncn(-c3cc(OCc4ccccc4S(C)(=O)=O)c(C#N)s3)c2cc1OC`, the inhibition in test [1] came to 6.46%; in test [2], 2.06%; in test [3], 3.79%; in [4], 2.44%; in [5], 3.61%; in test [6], 1.55%. Moreover, the inhibition amounted to 4.05% in test [7], 2.92% in test [8], 5.45% in [9] and 3.97% in test [10].
With `COC(=O)c1ccc2c(c1)C(=Cc1cc(Br)c(O)c(Br)c1)C(=O)N2`, the inhibition in test [1] turned out to be 0.79%; in test [2] it was 1.17%; in test [3], 0.96%; in test [4] it was 1.25%; in test [5] it was 1.86%; in test [6] it was 1.12%. Further, the inhibition in test [7] worked out at 1.9%; in [8], 5.07%; in [9], 7.26%; in [10], 4.47%.
Turning to `Cc1cc(-c2ccccn2)cc(C)c1/C=C/c1cncc(-c2nn[nH]n2)c1`, the inhibition is 2.83% in [1]; 0.86% in [2]; 1.38% in test [3]; 1.86% in test [4]; 3.08% in [5]; 1.2% in test [6]. Also, the inhibition in test [7] was 2.79%; in [8], 6.68%; in test [9], 11%; in test [10], 6.87%.
As for `CN(C)CCCn1c(-c2nonc2N)nc2cnccc21`, the inhibition is 4.25% in test [1]; 2.62% in [2]; 3.77% in [3]; 2.2% in [4]; 1.32% in test [5]; 2.32% in test [6]. In addition, the inhibition in [7] was found to be 4.48%; in test [8], 3.41%; in test [9], 7.59%; in test [10], 4.15%.
Consider `Nc1nccc(-c2c(-c3ccc(F)cc3)ncn2CCCN2CCOCC2)n1`, for which the inhibition in test [1] stood at 6.84%; in [2] it was 3.1%; in [3] it was 3.21%; in test [4], 2.24%; in test [5], 3.31%; in test [6], 3.01%. For the same compound, the inhibition worked out at 7.42% in test [7], 4.07% in [8], 5.03% in test [9] and 5.14% in [10].
Consider `COc1cc(Nc2nccc(-c3cnn4ncccc34)n2)cc(OC)c1`, for which the inhibition was 16.8% in test [1]; -0.04% in test [2]; 0.62% in test [3]; 0.09% in [4]; 6.77% in test [5]; 1.8% in [6]. Further, the inhibition worked out at 16.9% in test [7], 1.77% in test [8], 16.4% in test [9] and 2.57% in [10].
Consider `CN(c1ccc(NC(=O)Nc2ccc(OC(F)(F)F)cc2)cc1)c1ccnc(Nc2cccc(S(N)(=O)=O)c2)n1`, for which the inhibition was 2.99% in test [1]; 0.52% in [2]; -0.73% in test [3]; 0.61% in test [4]; 0.96% in [5]; -0.08% in test [6]. Besides, the inhibition turned out to be 0.69% in [7], 2.95% in [8], 4.48% in test [9] and 3.68% in test [10].
For the compound `N#Cc1c(NC(=O)c2ccccc2F)sc2c1CCCC2`, the inhibition in [1] was 0.15%; in test [2], -1.48%; in test [3], -0.75%; in test [4], -0.76%; in [5], -0.86%; in [6], -0.47%. The inhibition was 0.43% in test [7], -1.42% in test [8], 0.24% in test [9] and 0.84% in test [10].
Turning to `COc1cccc(-n2ncc3c(N/N=C/c4ccc(S(C)(=O)=O)cc4)ncnc32)c1`, the inhibition in test [1] was 3.18%; in test [2], 2.06%; in test [3] it was 0.98%; in test [4], -0.11%; in [5], 1.19%; in test [6], 2.19%. Further, the inhibition in test [7] is 13.3%; in test [8], -2.12%; in test [9] it was -1.45%; in test [10], -2.64%.
On to `COc1ccc(-c2nn3ncccc3c2-c2ccnc(Nc3cccc(C(F)(F)F)c3)n2)cc1`, for which the inhibition in [1] was 1.55%; in test [2], 0.94%; in test [3], -0.08%; in [4], 1.65%; in [5] it was 0.8%; in test [6], 1.35%. Moreover, the inhibition amounted to 2.07% in test [7], 3.56% in test [8], 3.79% in test [9] and 1.6% in [10].
In the case of `Cc1ccc2c(c1)/C(=N/Nc1ccc(S(N)(=O)=O)cc1)C(=O)N2`, the inhibition in [1] is -1.54%; in test [2] it was -1.59%; in test [3], 0.19%; in [4], -0.6%; in test [5] it was -1.65%; in [6], 0.19%. The inhibition in [7] came to 0.09%; in test [8], 0.96%; in test [9] it was 1.76%; in test [10], 1.62%.
For the compound `CCS(=O)(=O)c1ccc(OC)c(Nc2ncc(-c3cccc(OC)c3)o2)c1`, the inhibition was 3.87% in [1]; 1.8% in test [2]; 3.38% in test [3]; 1.22% in [4]; 0.3% in [5]; 0.6% in test [6]. The inhibition in test [7] was found to be 2.93%; in [8], 2.32%; in [9], 4.41%; in [10], 2.35%.
For `C[C@@H](Oc1cc(-n2cnc3ccc(OCC4CCN(C)CC4)cc32)sc1C(N)=O)c1ccccc1C(F)(F)F`, the inhibition in test [1] is 7.81%; in test [2], -1.38%; in [3] it was 0.4%; in test [4] it was 2.09%; in [5] it was 19.4%; in test [6] it was 2.07%. Moreover, the inhibition in test [7] is 18.8%; in [8], -0.56%; in test [9], 12.1%; in test [10], 2.29%.
